Records with an inconclusive call do not appear. Active and inactive are the calls of the source. Unless noted, calls follow the shape of the dose curve; as a rule, active = well fitted curve in the direction sought with a large enough effect; inconclusive = small, poorly fitted or top-dose-only effect, or another doubt; inactive = no such curve, though single readings can be large; an effect the other way counts as inactive or inconclusive.

From PubChem BioAssay (NCATS) come the findings set out here.

Assay [1] deals with Cytochrome P450 1A2 (Homo sapiens) (UniProt P05177). As to the kind of experiment: p450-cyp1a2 (AID 410; calls by dose curve; also: potency is read from the fitted curve at half-maximal effect). Put shortly:
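Read-out is luminescence from luciferin produced by CYP1A2 demethylation of Luciferin-ME (100uM, at Km). Detection reagent stopped the 60 min NADPH-dependent reaction; signals were normalized to 57 uM furafylline.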

Assay [2] concerns the target Glucocorticoid receptor (Homo sapiens) (UniProt P04150). Description: GR-GFP Redistribution (AID 450;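 active = compounds whose dose series gives a full or clear partial fitted curve of increased nuclear translocation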; also: potency is read from the fitted curve at half-maximal effect).
The target in assay [3] is 3',5'-cyclic-AMP phosphodiesterase 4B (Homo sapiens) (UniProt Q07343). As to the kind of experiment: qHTS Assay for Inhibitors of PDE-IV (AID 607; active = well fitted activation curve with a large enough effect in the main read-out, with a control signal flat, not every such curve was filed as active; also: % of control where 0% means no effect). Put shortly: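 ACTOne HEK293 cells carry a modified cAMP-gated CNG channel and express endogenous PDE4; plated 1000 cells/well, compounds up to 22.9 uM final. Membrane-potential dye fluorescence (ex 535/em 590) was read; parental cells received 10 uM forskolin + 100 uM RO 20-1724.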

For assay [4], the target named is DNA dC->dU-editing enzyme APOBEC-3G (Homo sapiens) (UniProt Q9HC16). Description: qHTS for inhibitors of Vif-A3G interactions: Validation (AID 588379). Also: 0% is about no effect. Put shortly:
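Yellow fluorescence (Ex 488, Em 500-530) of Vif-coexpressing HeLa A3G-eYFP cells, scanned by Acumen cytometer, reports blocked A3G degradation. Cells plated at 700/well overnight at 37 deg C before compound addition, then a further overnight compound incubation at 37 deg C.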
(Quantitative high-throughput screening tests each substance at several concentrations.)

Assay [5] concerns the target Androgen receptor (Homo sapiens) (UniProt P10275). As to the kind of experiment: qHTS assay for small molecule agonists of androgen receptor signaling (AID 588515; active = well fitted curve in the direction sought with a large enough effect in the signal ratio, with a control signal flat; the % refers to the signal ratio; also: % is scaled to controls: 0 for no effect and ±100 for the full control effect). As to conditions: AR-UAS-bla HEK293, beta-lactamase ratio, agonist 16 h; stronger effect = higher value. Put shortly:
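Stimulation of an AR-responsive β-lactamase reporter in GripTite HEK293 cells was measured after 16 h compound exposure at 37 °C, via CCF4 fluorescence after 2 h RT. EC50 from Hill fits, normalized to R1881 at 30 nM.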

For assay [6] the target is unchanged. As to the kind of experiment: qHTS assay for small molecule antagonists of androgen receptor signaling (AID 588516; active = well fitted curve in the direction sought with a large enough effect in the signal ratio, with a control signal flat, not every such curve was filed as active; the % refers to the signal ratio; also: % is scaled to controls: 0 for no effect and ±100 for the full control effect). Put shortly:
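Antagonist-mode qHTS: inhibition of R1881 (10 nM)-driven beta-lactamase expression in GripTite HEK 293 cells is measured after 16 h; values are Hill-derived IC50s normalized between R1881 and DMSO wells.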

For assay [7], the target named is Bile acid receptor (Homo sapiens) (UniProt Q96RI1). As to the kind of experiment: qHTS assay for small molecule antagonists of farnesoid X receptor signaling (AID 588526; calls by dose curve; also: % is scaled to controls: 0 for no effect and ±100 for the full control effect). Put shortly: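 Antagonist mode: titrated compounds tested against chenodeoxycholic acid stimulation (normalized to 50 uM CDCA and DMSO) in GeneBLAzer HEK293T cells for 16 h. Beta-lactamase read by CCF4 fluorescence; IC50 from Hill fits.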

The target in assay [8] is Glucocorticoid receptor (Homo sapiens) (UniProt P04150). Description: qHTS assay for small molecule agonists of glucocorticoid receptor signaling (AID 588532; active = well fitted curve in the direction sought with a large enough effect in the signal ratio, with a control signal flat; the % refers to the signal ratio;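 also: 100% = dexamethasone at 0.1 µM and 0% = DMSO only wells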). The note with it: HeLa MMTV-bla, beta-lactamase ratio, agonist, 18 h; stronger effect = higher value; percent of dexamethasone control, DMSO zero. Put shortly: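 HeLa GRE-bla reporter cells; 18 h compound exposure at 37 C; 2 h CCF4 loading at room temperature; fluorescence at 460 and 530 nm; EC50 by Hill equation.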

Assay [9] concerns the target Peroxisome proliferator-activated receptor gamma (Homo sapiens) (UniProt P37231). As to the kind of experiment: qHTS assay for small molecule antagonists of peroxisome proliferator-activated receptor gamma signaling (AID 588537; active = well fitted inhibition curve with a large enough effect in the signal ratio, with a control signal flat, not every such curve was filed as active; the % refers to the signal ratio;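 also: reporter cells co-stimulated with 50 nM rosiglitazone agonist during compound treatment; % of control where 0% means no effect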). An outline of the steps:
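Read-out: CCF4 fluorescence (ex 405, em 460/530 nm) after 2 h at RT. Cells were HEK293 carrying a UAS-bla reporter and treated 16 h at 37 C with compound plus rosiglitazone (50 nM final). Normalized to rosiglitazone and DMSO.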

In assay [10] the target is Thyroid hormone receptor beta (Homo sapiens) (UniProt P10828). Description: qHTS assay for small molecule agonists of thyroid hormone receptor beta signaling (AID 588545; calls by dose curve;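 also: 0% = DMSO only and 100% = 10 nM T3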). Put shortly:
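TR-UAS-bla GripTite HEK 293 cells (2500/well, medium with 2% charcoal/dextran FBS) were treated in agonist mode for 18 h at 37 C, titrated. Beta-lactamase was read by CCF4 ratio after 2 h; normalized to 10 nM T3 (100%) and DMSO, Hill-fitted for EC50 and efficacy.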

Assay [11] can be described thus: qHTS assay for small molecule antagonists of retinoid X receptor alpha signaling (AID 588546; active = well fitted inhibition curve with a large enough effect in the signal ratio, with a control signal flat, not every such curve was filed as active; the % refers to the signal ratio;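 also: cells stimulated with 9-cis-retinoic acid as agonist; % is scaled to controls: 0 for no effect and ±100 for the full control effect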). As to conditions: HEK293T RXRa-UAS-bla, beta-lactamase ratio, antagonist mode; measured here: W530 green channel, cytotoxicity proxy. Put shortly:
(§1)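 Beta-lactamase reporter inhibition, read as CCF4 fluorescence ratio (ex 405, em 460/530 nm) after 2 h at RT. HEK293T UAS-bla cells, 2500/well, were stimulated with 9-cis-RA at 500 or 100 nM final alongside test compound for 18 h at 37 C.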

The target in assay [12] is Retinoic acid receptor RXR-alpha (Homo sapiens) (UniProt P19793). The description is as above. The note with it: HEK293T RXRa-UAS-bla, beta-lactamase ratio, antagonist mode. Put shortly:
as §1

Assay [13] concerns the target Thyroid hormone receptor beta (Homo sapiens) (UniProt P10828). As to the kind of experiment: qHTS assay for small molecule antagonists of thyroid hormone receptor beta signaling (AID 588547; active = well fitted inhibition curve with a large enough effect in the signal ratio, with a control signal flat, not every such curve was filed as active; the % refers to the signal ratio). The note with it: TR-UAS-bla HEK293, beta-lactamase ratio, antagonist mode, 18 h. Put shortly: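 TR-UAS-bla GripTite HEK293 cells in 2% charcoal/dextran FBS medium; compounds 0.59 nM to 92 uM with T3 at 0.4nM final, 18 h at 37 C. Beta-lactamase read by CCF4 fluorescence (460/530 nm); Hill fits gave IC50 and efficacy.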

Assay [14] is described as follows: qHTS assay for small molecule agonists of the antioxidant response element (ARE) signaling pathway (AID 651741; active = well fitted activation curve with a large enough effect in the signal ratio; the % refers to the signal ratio; also: potency is read from the fitted curve at half-maximal effect). Put shortly: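 HepG2 ARE-bla reporter cells, 2,000/well; 5 h settle at 37 C/5% CO2; compound pin transfer (23 nL, DMSO); 16 h at 37 C; LiveBLAzer B/G FRET substrate, 2 h RT; fluorescence intensity read.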
Assay [15] is described as follows: qHTS assay for small molecule activators of the nuclear factor-kappa B (NF-kB) signaling pathway (AID 651749; active = well fitted activation curve with a large enough effect in the signal ratio; the % refers to the signal ratio; also: series mostly up to about 77 µM; % of control where 0% means no effect). The note with it: NF-kB-bla ME-180 cells, beta-lactamase FRET ratio, 16 h; stronger effect = higher value. An outline of the steps: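 NF-kB-bla ME-180 cells, 2,000/well; 23 nL compound or DMSO pinned; 16 hr, 37C/5% CO2; beta-lactamase FRET read-out.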
Assay [16] addresses Peroxisome proliferator-activated receptor alpha (Homo sapiens) (UniProt Q07869). As to the kind of experiment: qHTS assay for small molecule agonists of the peroxisome proliferator-activated receptor alpha (PPARalpha) signaling pathway (AID 651778). Also: % of control where 0% means no effect. The note with it: PathHunter PPARalpha complementation, chemiluminescence, 6 h; max response: stronger effect = higher value. Put shortly: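 Enzyme-fragment complementation assay in which ligand-bound PPARalpha translocates and forms an active enzyme that generates chemiluminescence. Cells were plated overnight, exposed to compound for 6 hr at 37 C, and then given detection reagent for 60 min at room temperature.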

Assay [17] in a line: qHTS assay for small molecule agonists of the antioxidant response element (ARE) signaling pathway measured by Nrf2-dependant transcriptional activity (AID 720636; active = well fitted curve in the direction sought with a large enough effect in the repeat runs; an effect the other way counts as inactive or inconclusive; also: % of control where 0% means no effect). Put shortly:
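ARE-luc HepG2 cells carrying an Nrf2-responsive luciferase reporter were plated in medium with 1% dialyzed FBS, left 6 hr at 37 C to attach, then exposed to compound for 16 hr. Luciferase luminescence was read after ONE-Glo addition.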

The nature of assay [18]: qHTS assay for small molecule agonists of the antioxidant response element (ARE) signaling pathway measured by Nrf2-dependant transcriptional activity - cell viability counter screen (AID 720653; active = well fitted curve in the direction sought with a large enough effect in the repeat runs; an effect the other way counts as inactive or inconclusive; also: % is scaled to controls: 0 for no effect and ±100 for the full control effect). The note with it: ARE-bla HepG2 viability, CellTiter-Glo ATP luminescence, 16 h; max response: stronger effect = lower value. An outline of the steps: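 ARE-bla HepG2 cells treated with compounds for 16 h at 37C; this counter screen measures viability as intracellular ATP by CellTiter-Glo luminescence after 30 min at room temperature.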

Assay [19] is described as follows: qHTS assay for cell viability of HEK293 cells (AID 743288). Also: % is scaled to controls: 0 for no effect and ±100 for the full control effect; nearly all actives have a fitted effect of over 50% in size. The note with it: ATP luminescence (CellTiter-Glo), 18 h; max response: stronger effect = lower value. An outline of the steps:
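Quantitative high-throughput screen: compounds were pinned onto parental HEK293 cells (2,000 per well) after a minimum 5 h settling at 37 C, incubated 18 h at 37 C, and intracellular ATP measured by luciferase luminescence.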

The nature of assay [20]: qHTS assay for cell viability of the p53RE-bla HCT-116 cell line (AID 743292). Also: % is scaled to controls: 0 for no effect and ±100 for the full control effect; nearly all actives have a fitted effect of over 55% in size. An outline of the steps: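 CellSensor p53RE-bla HCT-116 cells, 4,000/well, preincubated 5 h at 37 C, then exposed to compounds in DMSO for 16 h at 37 C. Viability read as CellTiter-Glo luminescence (intracellular ATP) after 30 min at room temperature.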
Assay [21] deals with Nuclear receptor subfamily 1 group I member 2 (Rattus norvegicus) (UniProt Q9R1A7). Description: qHTS assay for small molecule activators of the rat pregnane X receptor (rPXR) signaling pathway (AID 651751; call rule not given here; also: 0% is about no effect). As to conditions: rPXR reporter cells, luciferase (One-Glo), 24 h.
The nature of assay [22]: qHTS assay for small molecule activators of the human pregnane X receptor (PXR) signaling pathway (AID 720659; call rule not given here; also: 0% is about no effect).

Androgen receptor (Homo sapiens), sequence (P10275 whole entry, looked up): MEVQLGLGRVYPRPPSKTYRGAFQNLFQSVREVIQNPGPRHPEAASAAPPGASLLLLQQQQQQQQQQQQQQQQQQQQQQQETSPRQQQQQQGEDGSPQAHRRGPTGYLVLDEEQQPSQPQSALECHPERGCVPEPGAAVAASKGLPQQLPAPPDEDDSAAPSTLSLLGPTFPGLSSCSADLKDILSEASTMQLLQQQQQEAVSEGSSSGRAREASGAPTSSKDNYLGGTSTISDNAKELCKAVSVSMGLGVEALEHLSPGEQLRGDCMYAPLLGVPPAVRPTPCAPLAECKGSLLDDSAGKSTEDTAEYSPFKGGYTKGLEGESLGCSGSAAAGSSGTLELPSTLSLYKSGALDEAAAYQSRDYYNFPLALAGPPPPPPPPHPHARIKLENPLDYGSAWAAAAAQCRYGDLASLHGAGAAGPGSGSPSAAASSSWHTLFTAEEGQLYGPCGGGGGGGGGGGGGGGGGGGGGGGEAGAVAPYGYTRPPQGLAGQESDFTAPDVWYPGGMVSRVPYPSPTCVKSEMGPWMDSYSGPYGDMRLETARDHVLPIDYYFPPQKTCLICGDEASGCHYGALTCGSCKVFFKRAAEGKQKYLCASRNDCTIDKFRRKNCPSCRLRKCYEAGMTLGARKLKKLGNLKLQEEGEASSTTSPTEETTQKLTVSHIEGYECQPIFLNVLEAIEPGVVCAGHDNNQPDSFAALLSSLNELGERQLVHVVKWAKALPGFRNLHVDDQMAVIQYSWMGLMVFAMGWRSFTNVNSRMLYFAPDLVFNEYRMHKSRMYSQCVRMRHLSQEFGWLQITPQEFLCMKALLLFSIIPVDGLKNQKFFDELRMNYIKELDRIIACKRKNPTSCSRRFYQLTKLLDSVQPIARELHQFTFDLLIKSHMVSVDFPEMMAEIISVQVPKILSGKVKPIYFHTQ
Thyroid hormone receptor beta (Homo sapiens), sequence (P10828 whole entry, looked up): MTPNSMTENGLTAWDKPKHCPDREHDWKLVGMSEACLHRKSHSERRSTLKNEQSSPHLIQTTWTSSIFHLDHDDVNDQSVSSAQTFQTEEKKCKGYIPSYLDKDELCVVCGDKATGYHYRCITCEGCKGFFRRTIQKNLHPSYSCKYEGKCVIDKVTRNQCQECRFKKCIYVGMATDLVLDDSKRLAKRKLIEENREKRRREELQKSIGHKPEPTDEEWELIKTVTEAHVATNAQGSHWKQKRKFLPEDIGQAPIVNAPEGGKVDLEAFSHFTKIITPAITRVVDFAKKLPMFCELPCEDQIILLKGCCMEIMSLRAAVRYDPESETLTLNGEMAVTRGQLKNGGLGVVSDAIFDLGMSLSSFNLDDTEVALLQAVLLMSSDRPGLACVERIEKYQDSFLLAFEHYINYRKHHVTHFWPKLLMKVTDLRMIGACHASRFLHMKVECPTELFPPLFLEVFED
Glucocorticoid receptor (Homo sapiens), sequence (P04150 whole entry, looked up): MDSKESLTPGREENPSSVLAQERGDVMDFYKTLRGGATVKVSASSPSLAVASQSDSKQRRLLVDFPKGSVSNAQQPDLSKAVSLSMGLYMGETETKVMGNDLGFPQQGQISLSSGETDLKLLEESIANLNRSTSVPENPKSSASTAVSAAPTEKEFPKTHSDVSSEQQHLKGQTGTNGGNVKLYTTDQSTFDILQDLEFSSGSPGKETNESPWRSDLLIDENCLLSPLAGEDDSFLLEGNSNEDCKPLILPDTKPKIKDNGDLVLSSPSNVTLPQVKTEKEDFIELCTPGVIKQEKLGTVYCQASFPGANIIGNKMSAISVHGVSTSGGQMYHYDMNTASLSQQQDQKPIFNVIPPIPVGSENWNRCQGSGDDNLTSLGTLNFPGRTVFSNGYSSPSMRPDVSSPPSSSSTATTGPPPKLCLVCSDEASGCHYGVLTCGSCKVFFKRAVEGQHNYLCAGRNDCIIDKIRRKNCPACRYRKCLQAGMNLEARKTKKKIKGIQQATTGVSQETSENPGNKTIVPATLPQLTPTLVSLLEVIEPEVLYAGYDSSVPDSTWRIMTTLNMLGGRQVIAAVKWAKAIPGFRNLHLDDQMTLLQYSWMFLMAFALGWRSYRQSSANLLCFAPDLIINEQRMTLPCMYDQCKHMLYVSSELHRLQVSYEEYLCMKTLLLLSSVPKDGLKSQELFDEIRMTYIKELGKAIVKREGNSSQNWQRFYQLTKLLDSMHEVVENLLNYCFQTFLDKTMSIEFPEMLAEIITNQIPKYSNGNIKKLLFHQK
Cytochrome P450 1A2 (Homo sapiens), sequence (P05177 whole entry, looked up): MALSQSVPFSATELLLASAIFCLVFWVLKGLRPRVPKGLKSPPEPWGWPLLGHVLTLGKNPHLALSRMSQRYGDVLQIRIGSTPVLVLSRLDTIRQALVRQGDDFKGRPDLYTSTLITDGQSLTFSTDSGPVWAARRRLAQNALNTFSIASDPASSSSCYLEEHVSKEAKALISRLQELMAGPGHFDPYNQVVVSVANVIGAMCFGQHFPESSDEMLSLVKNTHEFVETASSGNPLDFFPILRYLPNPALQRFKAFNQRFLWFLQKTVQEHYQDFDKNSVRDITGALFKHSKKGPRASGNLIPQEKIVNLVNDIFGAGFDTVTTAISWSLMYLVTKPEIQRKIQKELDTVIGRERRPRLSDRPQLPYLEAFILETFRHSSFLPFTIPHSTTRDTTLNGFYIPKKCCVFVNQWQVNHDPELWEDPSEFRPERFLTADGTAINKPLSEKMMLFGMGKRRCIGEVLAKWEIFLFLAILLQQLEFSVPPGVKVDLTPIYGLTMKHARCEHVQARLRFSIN
Nuclear receptor subfamily 1 group I member 2 (Rattus norvegicus), sequence (Q9R1A7 whole entry, looked up): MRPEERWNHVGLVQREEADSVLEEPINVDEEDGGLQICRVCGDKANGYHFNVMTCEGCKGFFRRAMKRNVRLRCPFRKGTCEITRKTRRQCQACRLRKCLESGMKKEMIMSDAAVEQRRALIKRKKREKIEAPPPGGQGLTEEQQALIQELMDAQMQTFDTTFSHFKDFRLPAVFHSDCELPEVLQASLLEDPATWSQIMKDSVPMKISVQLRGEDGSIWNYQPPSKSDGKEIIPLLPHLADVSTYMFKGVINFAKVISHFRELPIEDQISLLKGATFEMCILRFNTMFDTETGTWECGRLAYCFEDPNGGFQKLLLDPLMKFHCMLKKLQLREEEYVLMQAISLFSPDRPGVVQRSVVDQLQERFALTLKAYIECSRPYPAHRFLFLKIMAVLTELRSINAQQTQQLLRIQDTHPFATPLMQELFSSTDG
3',5'-cyclic-AMP phosphodiesterase 4B (Homo sapiens), sequence (Q07343 whole entry, looked up): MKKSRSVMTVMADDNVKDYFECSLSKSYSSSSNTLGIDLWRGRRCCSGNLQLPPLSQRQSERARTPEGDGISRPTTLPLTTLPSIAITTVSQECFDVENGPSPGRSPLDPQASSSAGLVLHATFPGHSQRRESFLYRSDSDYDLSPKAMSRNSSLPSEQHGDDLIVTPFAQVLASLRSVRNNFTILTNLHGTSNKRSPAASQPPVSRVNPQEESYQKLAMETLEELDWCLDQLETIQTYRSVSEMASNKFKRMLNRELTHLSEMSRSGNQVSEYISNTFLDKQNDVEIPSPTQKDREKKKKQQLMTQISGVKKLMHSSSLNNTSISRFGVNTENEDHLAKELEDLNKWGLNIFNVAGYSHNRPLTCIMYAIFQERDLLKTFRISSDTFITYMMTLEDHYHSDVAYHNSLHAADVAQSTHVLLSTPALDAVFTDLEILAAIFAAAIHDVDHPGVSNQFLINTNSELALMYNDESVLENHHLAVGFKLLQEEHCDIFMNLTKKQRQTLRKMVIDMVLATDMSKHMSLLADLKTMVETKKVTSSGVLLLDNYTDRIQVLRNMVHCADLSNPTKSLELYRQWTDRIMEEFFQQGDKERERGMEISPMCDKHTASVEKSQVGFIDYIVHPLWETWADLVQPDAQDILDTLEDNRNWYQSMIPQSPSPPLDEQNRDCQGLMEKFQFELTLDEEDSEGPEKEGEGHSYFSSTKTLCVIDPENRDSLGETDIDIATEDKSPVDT
DNA dC->dU-editing enzyme APOBEC-3G (Homo sapiens), sequence (Q9HC16 whole entry, looked up): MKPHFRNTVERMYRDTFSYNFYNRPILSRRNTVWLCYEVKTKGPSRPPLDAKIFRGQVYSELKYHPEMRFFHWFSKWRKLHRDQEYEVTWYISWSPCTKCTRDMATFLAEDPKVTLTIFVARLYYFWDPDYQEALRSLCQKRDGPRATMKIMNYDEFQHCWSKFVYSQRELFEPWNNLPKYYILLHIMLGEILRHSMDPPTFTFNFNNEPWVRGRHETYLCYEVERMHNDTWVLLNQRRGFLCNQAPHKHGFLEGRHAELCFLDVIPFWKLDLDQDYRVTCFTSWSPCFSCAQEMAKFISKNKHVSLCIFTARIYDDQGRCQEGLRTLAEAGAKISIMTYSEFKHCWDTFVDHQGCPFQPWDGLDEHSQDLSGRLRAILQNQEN
Bile acid receptor (Homo sapiens), sequence (Q96RI1 whole entry, looked up): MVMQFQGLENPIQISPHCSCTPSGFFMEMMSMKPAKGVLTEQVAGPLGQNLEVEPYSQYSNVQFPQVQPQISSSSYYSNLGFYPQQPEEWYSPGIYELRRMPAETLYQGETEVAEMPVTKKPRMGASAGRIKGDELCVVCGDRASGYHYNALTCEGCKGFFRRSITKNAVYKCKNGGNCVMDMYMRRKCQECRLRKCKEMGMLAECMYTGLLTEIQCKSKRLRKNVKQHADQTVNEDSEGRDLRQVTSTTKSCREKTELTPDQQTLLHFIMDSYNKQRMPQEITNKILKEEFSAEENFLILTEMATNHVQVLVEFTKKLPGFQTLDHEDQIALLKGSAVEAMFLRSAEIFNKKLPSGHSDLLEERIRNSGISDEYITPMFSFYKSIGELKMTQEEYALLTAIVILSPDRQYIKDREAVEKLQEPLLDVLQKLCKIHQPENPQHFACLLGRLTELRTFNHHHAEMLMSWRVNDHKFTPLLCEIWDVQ

Turning to `CC1(C)CCC(C)(C)c2cc(C(=O)Nc3ccc(C(=O)O)cc3)ccc21`, the Potency in assay [1] was 31.6 µM (active); in assay [2] it was > 46 µM (inactive); in assay [14] it was 61.1 µM (active). Further, the Potency result in [3], in assay [7], in assay [9], in [17] and in assay [20] was “inactive” each time. For the same compound, the call in [4], in [6], in [10] and in assay [22] was inactive. In addition, the activation in assay [5] is -12.7% (inactive); in assay [8], -10.3% (inactive); in assay [15], 1.76% (inactive). For the same compound, the max response in [11] is 2.34%; in assay [12], -51.1% (inactive); in assay [16] it was 0.0193% (inactive); in assay [18], -7.97% (inactive); in [19] it was 1.87% (inactive); in assay [21] it was -9.44% (inactive). For the same compound, in assay [13], the activity change % (negative = inhibition) is 15.7% (inactive).
